# Reference: the supplement of paper PMC3414501
# Structures can show the parent of a compound that is named as a salt.
# Key:
# [1] = test system: S. cerevisiae SK1 pCDA2-eGFP (USY613), sporulating; experiment: CDA2-GFP sporulation assay sensitivity score (z-score vs DMSO controls); higher = stronger inhibition of sporulation, active = hit call of the paper;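 also: active if sensitivity score above 5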
# [2] = test system: S. cerevisiae NKY1551 his4x/his4B, sporulating; experiment: HIS4 meiotic recombination assay sensitivity score (z-score vs DMSO controls); higher = stronger inhibition of sporulation/recombination, active = hit call of the paper;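 also: active if sensitivity score above 5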
# [3] = test system: S. cerevisiae AD1-9 (efflux-pump deficient), vegetative growth in YPD; experiment: growth sensitivity score (doubling time z-score vs DMSO controls); higher = slower growth, strongly negative scores also mark growth inhibition (complete suppression), active = hit call of the paper
# In short: (§1)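 Optical density of Saccharomyces cerevisiae cultures in microtiter plates was followed every 15 min for 24 hours after seeding at an OD600 of 0.065. Eight solvent-only wells were run per experiment. Growth sensitivity scores were found by subtracting the solvent-only mean from the compound mean and dividing by the solvent-only standard deviation.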
# [4] = test system: S. cerevisiae BY4741 (wild-type), vegetative growth in YPD; experiment: as above
# In short: as §1
SMILES,CDA2-GFP sporulation assay sensitivity score [1],HIS4 meiotic recombination assay sensitivity score [2],growth sensitivity score [3],growth sensitivity score [4]
"Cc1onc(-c2ccccc2)c1-c1ccc(S(N)(=O)=O)cc1 [Valdecoxib] (stock concentration (mM, diluted 1:100): 10)",-1.13 (inactive),-1.51 (inactive),11 (active),0.72 (inactive)
"COC(=O)C1=C(C)NC(C)=C(C(=O)OC(C)C)C1c1cccc2nonc12 (centres undefined) [Isradipine] (stock concentration (mM, diluted 1:100): 9.9)",1.45 (inactive),5.46 (active),137 (active),0.93 (inactive)
"C=CC[C@@H]1/C=C(\C)C[C@H](C)C[C@H](OC)[C@H]2O[C@@](O)(C(=O)C(=O)N3CCCC[C@H]3C(=O)O[C@H](/C(C)=C/[C@@H]3CC[C@@H](O)[C@H](OC)C3)[C@H](C)[C@@H](O)CC1=O)[C@H](C)C[C@@H]2OC [Tacrolimus] (stock concentration (mM, diluted 1:100): 10)",0.75 (inactive),-0.77 (inactive),20.9 (active),12 (active)
"CC(=O)O[C@@]12CO[C@@H]1C[C@H](O)[C@@]1(C)C(=O)[C@H](O)C3=C(C)[C@@H](OC(=O)[C@H](O)[C@@H](NC(=O)OC(C)(C)C)c4ccccc4)C[C@@](O)([C@@H](OC(=O)c4ccccc4)[C@H]21)C3(C)C [Docetaxel] (stock concentration (mM, diluted 1:100): 10)",-0.23 (inactive),-1.69 (inactive),-0.53 (inactive),1.16 (inactive)
"CO[C@H]1/C=C/O[C@@]2(C)Oc3c(C)c(O)c4c(O)c(c5c(nc6cc(C)ccn65)c4c3C2=O)NC(=O)/C(C)=C\C=C\[C@H](C)[C@H](O)[C@@H](C)[C@@H](O)[C@@H](C)[C@H](OC(C)=O)[C@@H]1C [Rifaximin] (stock concentration (mM, diluted 1:100): 10)",4.99 (inactive),-0.87 (inactive),-1.56 (inactive),-1.64 (inactive)
"CCC(=O)O[C@]1(C(=O)SCF)[C@H](C)C[C@H]2[C@@H]3C[C@H](F)C4=CC(=O)C=C[C@]4(C)[C@@]3(F)[C@@H](O)C[C@@]21C [Fluticasone propionate] (stock concentration (mM, diluted 1:100): 10)",-2.57 (inactive),-1.24 (inactive),-1.65 (inactive),-0.58 (inactive)
"OC[C@H]1O[C@@H](Oc2cc(O)cc(/C=C/c3ccc(O)cc3)c2)[C@H](O)[C@@H](O)[C@@H]1O [Piceid] (stock concentration (mM, diluted 1:100): 10)",0.56 (inactive),-1.14 (inactive),0.32 (inactive),-0.24 (inactive)
"COc1ccc(CN2CCN(C(c3ccc(F)cc3)c3ccc(F)cc3)CC2)c(OC)c1OC [Lomerizine dihydrochloride] (stock concentration (mM, diluted 1:100): 8.7)",13.1 (active),-0.52 (inactive),,2.29 (active)
"CC(=O)[C@@]1(O)CC[C@H]2[C@@H]3C[C@H](C)C4=CC(=O)CC[C@]4(C)[C@H]3CC[C@@]21C [Medroxyprogesterone] (stock concentration (mM, diluted 1:100): 10)",-0.44 (inactive),0.24 (inactive),4.15 (active),-0.01 (inactive)
"CC(Cc1ccccc1)(NC(=O)CN)c1ccccc1 (centres undefined) [Remacemide] (stock concentration (mM, diluted 1:100): 10)",2.76 (inactive),-1.04 (inactive),4.61 (active),-0.78 (inactive)
"CCCN[C@H]1CCc2nc(N)sc2C1 [Pramipexole hydrochloride] (stock concentration (mM, diluted 1:100): 7.1)",-0.08 (inactive),-0.03 (inactive),-2.17,-0.39 (inactive)
"O=C1C(c2c(O)[nH]c3ccccc23)=Nc2ccccc21 [Indarubicin] (stock concentration (mM, diluted 1:100): 10)",9.61 (inactive),-1.36 (inactive),-1.23 (inactive),-1.62 (inactive)
"CCOC(=O)OC(C)OC1=C(C(=O)Nc2ccccn2)N(C)S(=O)(=O)c2ccccc21 (centres undefined) [Ampiroxicam] (stock concentration (mM, diluted 1:100): 10)",3.3 (inactive),1.18 (inactive),-0.54 (inactive),-0.19 (inactive)
"Cc1cccc(C)c1NC(=O)C1CCCCN1C (centres undefined) [Mepivacaine hydrochloride] (stock concentration (mM, diluted 1:100): 10)",1.82 (inactive),0.1 (inactive),-3.28,-0.29 (inactive)
"CCN1CCC[C@H]1CNC(=O)c1c(O)c(Cl)cc(Cl)c1OC [Raclopride] (stock concentration (mM, diluted 1:100): 10)",0.74 (inactive),-0.66 (inactive),-1.88 (inactive),0.66 (inactive)
"Cc1nc(=O)c2cc(CN(C)c3ccc(C(=O)N[C@@H](CCC(=O)O)C(=O)O)s3)ccc2[nH]1 [Raltitrexed] (stock concentration (mM, diluted 1:100): 10)",-2.11 (inactive),-0.01 (inactive),-3.39,-0.14 (inactive)

SMILES,CDA2-GFP sporulation assay sensitivity score [1],HIS4 meiotic recombination assay sensitivity score [2],growth sensitivity score [3],growth sensitivity score [4]
"CCCCCCCCCCC[C@@H](C[C@@H]1OC(=O)[C@H]1CCCCCC)OC(=O)[C@H](CC(C)C)NC=O [Orlistat] (stock concentration (mM, diluted 1:100): 10)",-2.33 (inactive),-1.52 (inactive),-0.73 (inactive),0.78 (inactive)
"COc1cc(-c2ccc(=O)[nH]n2)ccc1OC(F)F [Zardaverine] (stock concentration (mM, diluted 1:100): 11.7)",1.43 (inactive),-0.18 (inactive),2.67 (active),1.71 (inactive)
"COc1ccc2c(c1)c(CC(=O)O)c(C)n2C(=O)c1ccc(Cl)cc1 [Indomethacin] (stock concentration (mM, diluted 1:100): 10.5)",0.38 (inactive),0.4 (inactive),0.93 (inactive),0.62 (inactive)
"CC(C)NCC(O)COc1ccc(CCOCC2CC2)cc1 (centres undefined) [Betaxolol hydrochloride] (stock concentration (mM, diluted 1:100): 10)",7.8 (active),-0.58 (inactive),-0.35 (inactive),0.42 (inactive)
"CCOC(=O)[C@H](CCc1ccccc1)N[C@@H](C)C(=O)N1[C@H](C(=O)O)C[C@@H]2CCC[C@@H]21 [Ramipril] (stock concentration (mM, diluted 1:100): 10)",0.92 (inactive),-1.04 (inactive),2.05 (active),-0.9 (inactive)
"CN(C)CCN(Cc1ccccc1)c1ccccn1 [Tripelennamine hydrochloride] (stock concentration (mM, diluted 1:100): 10)",0.92 (inactive),8.14 (active),0.66 (inactive),1.04 (inactive)
"CC(=O)Oc1ccccc1C(=O)Nc1ncc([N+](=O)[O-])s1 [Nitazoxanide] (stock concentration (mM, diluted 1:100): 10)",7.92 (active),6.54 (active),0.16 (inactive),1.77 (inactive)
"CN(C)CCCC1(c2ccc(F)cc2)OCc2cc(C#N)ccc21 (centres undefined) [Citalopram hydrobromide] (stock concentration (mM, diluted 1:100): 7.9)",-1.83 (inactive),7.31 (active),0.63 (inactive),-0.04 (inactive)
"CN1CCN(CCCN2c3ccccc3Sc3ccc(Cl)cc32)CC1 [Prochlorperazine] (stock concentration (mM, diluted 1:100): 10.4)",2.72 (inactive),-2.14 (inactive),,146 (active)
"C[C@@H]1O[C@@H](OC[C@H]2O[C@@H](Oc3c(-c4ccc(O)c(O)c4)oc4cc(O)cc(O)c4c3=O)[C@H](O)[C@@H](O)[C@@H]2O)[C@H](O)[C@H](O)[C@H]1O [Rutin] (stock concentration (mM, diluted 1:100): 10)",-0.59 (inactive),-1.04 (inactive),0.28 (inactive),-2.67
"CC(=O)CCCCn1cnc2c1c(=O)n(C)c(=O)n2C [Lomifylline] (stock concentration (mM, diluted 1:100): 10)",-2.21 (inactive),-1.26 (inactive),-0.96 (inactive),0.79 (inactive)
"Nc1nc2ccc(Cl)cc2c2nc(-c3ccco3)nn12 (stock concentration (mM, diluted 1:100): 10)",-3.14 (inactive),-0.12 (inactive),17.6 (active),5.26 (active)
"O=C(O)COCCN1CCN([C@H](c2ccccc2)c2ccc(Cl)cc2)CC1 [Levocetirizine] (stock concentration (mM, diluted 1:100): 10.7)",-2.92 (inactive),-0.24 (inactive),-1.54 (inactive),-0.8 (inactive)
"NC1CCN(c2cccc(Cl)n2)CC1 (stock concentration (mM, diluted 1:100): 10)",13.8 (active),2.37 (inactive),-0.47 (inactive),-0.16 (inactive)
"C=CCc1ccc(O)c(-c2ccc(O)c(CC=C)c2)c1 [Honokiol] (stock concentration (mM, diluted 1:100): 10.1)",0.56 (inactive),,,
